# Sfp PPTase inh: blocks B. subtilis Sfp PPTase activity. Q9F4F7. Biochemical Sfp PPTase activity, qHTS. Potency, µM, inactives show largest response in the series, negative = inhibition, most hits filed as inhibitors. 310,000 compounds, 3.5% hits;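 further: the enzyme is Sfp with the accession as filed and its product quenches rhodamine fluorescence; 0% = enzyme reaction without inhibitor and -100% = no enzyme wells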
#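 With Hepes-Na pH 7.6 buffer containing 10 mM MgCl2, Sfp (15 nM) modified BHQ-2-YbbR (12.5 uM) using rhodamine-CoA (5 uM). Two reads 30 minutes apart at 525/598 nm yielded each well's rate.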
# RORg inh: blocks mouse ROR gamma transcriptional activity | Drosophila S2 Gal4-RORgamma UAS-luciferase reporter, 20 h | Potency, µM (titrated, usually from 53.6 µM), for the others: at the top dose activity change, negative = inhibition, most hits filed as inhibitors | 310,000 compounds, 5.4% hits | AID 2551; further: nearly all actives have a fitted effect of over 60% in size
#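 Compounds are pin-transferred onto Drosophila Schneider cells expressing a copper-inducible Gal4–ROR gamma transactivation domain fusion. After 1 hr, copper sulfate is added to 700 uM final; luciferase is read 20 hr later.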
# PLK1 PBD inh: PLK1 (human) polo-box domain binding inhibition | AID 720504 | Plk1 PBD binding of FITC phosphopeptide, fluorescence polarization | Potency, µM, without a hit: max response, negative = inhibition, usual class: inhibitors | 360,000 compounds, 2.8% hits | P53350; further: series mostly up to about 57 µM; nearly all actives have a fitted effect of over 65% in size
# VP16 counter: inhibits Gal4-VP16 luciferase reporter, ROR gamma counter-screen. Drosophila S2 Gal4-VP16 UAS-luciferase, luminescence, 20 h. Potency, µM (doses to about 53.6 µM), for inactives: top-dose activity, negative = inhibition, actives largely listed as inhibitors. 310,000 compounds, 3.5% hits. AID 2546;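 further: Gal4-VP16 expression switched on by copper sulfate through the metallothionein promoter; nearly all actives have a fitted effect of over 50% in size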
# ALDH1A1 inh: blocks purified human ALDH1A1 activity; P00352; Purified ALDH1A1, NADH fluorescence, propionaldehyde substrate; Potency, µM (doses to about 75.3 µM), inactives show at the highest dose activity, negative = inhibition, actives largely listed as inhibitors; 220,000 compounds, 7.3% hits; active means well fitted inhibition curve with a large enough effect, not every such curve was filed as active; inconclusive means small, poorly fitted or top-dose-only effect, or another doubt; inactive means no such curve, though single readings can be large or run the other way;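 further: plate controls were no enzyme wells and a reference inhibitor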
# * = called active by the depositor; ? = inconclusive; · = no result shown; [ ] = another dose, or the depositor's remark. In the library only some 12% were active in any assay of this set; here they are far more common. Unless noted, the call rests on the fitted dose curve; in most records, active means well fitted curve in the direction sought with a large enough effect; inconclusive means small, poorly fitted or top-dose-only effect, or another doubt; inactive means no such curve, though single readings can be large; an effect the other way counts as inactive or inconclusive. Unless noted, on the % scale 0 is the no-effect control and ±100 the full control effect; potency means the concentration at half of the fitted maximal effect.
SMILES,Sfp PPTase inh,RORg inh,PLK1 PBD inh,VP16 counter,ALDH1A1 inh
CCN1C(=O)[C@H]2[C@H]3[C@H](O)[C@H](O)C/C(=N/OC[C@@H](O)[C@H]4O[C@H]5OC(C)(C)O[C@H]5[C@@H]4O)[C@@H]3CC[C@@H]2C1=O,24%,-12%[10 µM],·,-5%[10 µM],14%[13.5 µM]
CC(C)C[C@H](NC(=O)CNC(=O)[C@@H]1CCCN1C(=O)[C@H](CCCNC(=N)N)NC(=O)[C@H](CC(=O)O)NC(=O)[C@@H](NC(=O)[C@H](CC(N)=O)NC(=O)[C@@H](NC(=O)[C@H](CC(=O)O)NC(=O)CNC(=O)[C@@H](NC(=O)[C@@H](NC(=O)[C@H](C)NC(=O)[C@@H](N)CCC(N)=O)[C@@H](C)O)C(C)C)C(C)C)[C@@H](C)O)C(=O)N[C@@H](CC(C)C)C(=O)N[C@@H](CC(=O)O)C(=O)N[C@@H](CC(C)C)C(=O)N[C@@H](CCCCN)C(=O)O,2%,12%,·,-10%,·
COc1cc(CNc2ccc3[nH]c(=O)[nH]c3c2)cc(Cl)c1OCC(=O)NC(C)(C)C,11µM*,-32%,?,-1%,?
COc1ccc(OC)c(NC(=O)CCN2CCCCC2)c1,1%,11%,-1%,-7%,3%
CCCOc1ccc(NC(=O)C2CC(=O)N/C(=N/N=C(C)/C=C/c3ccc(N(C)C)cc3)S2)cc1 (stereo not drawn),6%,2.8µM*,-8%,3.2µM*,?
C/C=C/COC(=O)c1[nH]c2c(c1C)C(=O)CC(c1ccco1)C2 (stereo not drawn),50µM*,28%,?,-13%,?
O=C1CCCC/C1=C\Nc1ccc(C(=O)O)c(O)c1,9%,6%,-16%,-4%,·
ClC1=CN(C2=NCCC2)CC1,·,·,-8%,·,·
COc1ccccc1CCNC(=O)CSc1ccc(-c2ccco2)nn1,22µM*,-3%,-12%,-2%,?
COc1cc(C(C)n2nnc3ccccc32)ccc1O (stereo not drawn),·,·,4%,·,·
CCCCC(=O)N(C)c1c(CC)nc2c(OCC(N)=O)cccn12,·,·,2%,·,·
O=C(NCc1cccnc1)c1ccc(-c2cccc(Cl)c2Cl)o1,16µM*,?,-11%,?,11%
CCNc1ncc2nc(C)c(=O)n(CCOC)c2n1,6%,-7%,·,1%,?
Cn1c(=O)c2c(nc(CN3CCOCC3)n2CCCc2ccccc2)n(C)c1=O,20%,28%,0%,9%,-5%
O=C(CSc1nnnn1-c1ccc2c(c1)OCCO2)OC1CCCCC1,-3%,?,-10%,?,5µM*
O=C1C=CC(O)(c2cc(=O)c3c(O)cc(O)cc3o2)C=C1,?,3.2µM*,-22%,2.8µM*,-2%
CN1C(=O)c2oc3ccc(Br)cc3c(=O)c2C1c1ccncc1 (stereo not drawn),40µM*,-2%,·,-5%,?
C=CCN(CC=C)S(=O)(=O)c1ccc(NC(=S)NC(=O)C2CC2)cc1,-1%,11µM*,-26%,?,·
CCOc1ccc(N(CC(=O)Nc2ccccc2Cl)S(C)(=O)=O)cc1,21%,3%,-5%,7%,·
Oc1ccccc1-c1cc(-c2ccco2)[nH]n1,-3%,?,-3%,?,14µM*
CCOc1ccc(OCc2cccc(C(=O)Nc3ccc(CN4CCCCC4)cc3)c2)cc1,13µM*,-37%,-19%,-14%,8%
COc1ccc(Br)cc1CSC(=N)N,-7%,?,2%,-19%,7%
CCSc1nnc(-c2cccc(S(=O)(=O)N(CC)CC)c2)n1Cc1ccccc1,5%,-4%,-17%,-1%,?
O=C(N/N=C/c1cccnc1)c1ccc2c(c1)OCCO2,17%,?,3%,14µM*,6%
CCc1nc2ccc(C(=O)NC3CCN(Cc4ccccc4)CC3)cn2c1N(C)Cc1cc2ccccc2s1,·,·,0%,·,·
CCCCNC(=O)c1[nH]c(=O)cnc1-c1ccccc1,·,·,-5%,·,·
O=C(O)c1ccc(-n2cccc2/C=N\NC(=O)c2cc3cc(Br)ccc3o2)cc1,-11%,36%,21µM*,-2%,·
Cc1cc(C)cc(NC(=O)c2cc(S(=O)(=O)NCc3ccco3)ccc2F)c1,9%,-18%,-13%,10µM*,6%
